Laboratory results from PubChem BioAssay (Tox21).
Results filed as inconclusive are left out. Calls of active or inactive are those of the source. Unless noted, the call rests on the fitted dose curve; in most records, active means well fitted curve in the direction sought with a large enough effect in the repeat runs; inconclusive means weak or mixed curves; inactive means no such curve, though single readings can be large; an effect the other way counts as inactive or inconclusive.

Experiments:
[1] = qHTS assay to identify small molecule agonists of the sonic hedgehog signaling (Shh) pathway - cell viability counter screen (AID 1259366); further: nearly all actives have a fitted effect of over 50% in size
In short: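 Compounds in DMSO were pin-transferred onto 3T3 Gli1-Luc cells that had settled 4hr; plates then stood 24hr at 37C and 5% CO2. One hour before the end, CellTiter-Fluor was added and fluorescence recorded.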

[2] = qHTS assay to identify small molecule antagonists of the sonic hedgehog signaling (Shh) pathway - cell viability counter screen (AID 1259367); further: nearly all actives have a fitted effect of over 55% in size
In short: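 NIH/3T3-derived Gli1-Luc reporter cells, 2,000/well, plated 4 hr before compound addition, then stimulated with conditioned medium for 24 hr at 37C. Viability measured in the same wells by CellTiter-Fluor fluorescence, reagent added at 23 hr for 1 hr.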

[3] = qHTS assay to identify small molecule agonists of the sonic hedgehog signaling (Shh) pathway (AID 1259368; calls by dose curve; further: series mostly up to about 92 µM; nearly all actives have a fitted effect of over 15% in size)
In short: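 NIH/3T3-derived 3T3Gli1-Luc cells carrying a stably integrated Gli1 response element–firefly luciferase reporter were plated, left 4 hr at 37 C, then given compounds in DMSO for 24 hr. Luminescence was read 30 min after adding luciferase reagent.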

[4] = target: Estrogen receptor beta (Homo sapiens) (UniProt Q92731); assay: qHTS assay to identify small molecule agonists of the estrogen receptor beta (ER-beta) signaling pathway (AID 1259377; active means well fitted activation curve with a large enough effect in the signal ratio in the repeat runs, not every such curve was filed as active; the % refers to the signal ratio)
In short: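 qHTS in ER-beta-UAS-bla HEK293T cells: 6 hr settling, then 16 hr compound at 37C, then LiveBLAzer substrate 2 h at RT before fluorescence reading.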

[5] = target: Estrogen receptor beta (Homo sapiens) (UniProt Q92731); assay: qHTS assay to identify small molecule antagonists of the estrogen receptor beta (ER-beta) signaling pathway (AID 1259378; active means well fitted inhibition curve with a large enough effect in the signal ratio in the repeat runs, not every such curve was filed as active; the % refers to the signal ratio)
In short: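 ER-beta-UAS-bla HEK293T cells in 2% charcoal-stripped FBS medium treated with compound plus 1nM final 17-beta-estradiol for 16 hr at 37C. Beta-lactamase reporter read by FRET substrate fluorescence after 2 hours at room temperature.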

[6] = qHTS assay to identify small molecule agonists of the androgen receptor (AR) signaling pathway in the presence of an antagonist - cell viability counter screen (AID 1259379);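 further: MDA-kb2 human breast cancer cells carrying an MMTV luciferase reporter; series mostly up to about 92 µM; nearly all actives have a fitted effect of over 25% in size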
In short: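 MDA-kb2 human breast carcinoma cells (stable MMTV-luciferase, AR/GR responsive) were seeded 3,000 cells/well, pre-incubated 5 hr at 37C without CO2, then given 3.0uM nilutamide and compounds at 15 concentrations for 16 hr. Viability was read by CellTiter-Fluor fluorescence.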

[7] = qHTS assay to identify small molecule antagonists of the estrogen receptor beta (ER-beta) signaling pathway - cell viability counter screen (AID 1259382); further: series mostly up to about 92 µM; nearly all actives have a fitted effect of over 55% in size
In short: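 ER-beta-UAS-bla HEK293T cells (2,000/well, 2% charcoal-stripped FBS) were pre-incubated 6 hr at 37C, then given compound plus 1nM final 17-beta-estradiol for 16 hr. Viability was read in the same wells by CellTiter-Glo luminescence after 30 min at room temperature.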

[8] = target: Estrogen receptor (Homo sapiens) (UniProt P03372); assay: qHTS assay to identify small molecule agonists of the estrogen receptor alpha (ER-alpha) signaling pathway in the presence of an antagonist (AID 1259383; calls by dose curve; further: top concentration of the series differs between compounds; nearly all actives have a fitted effect of over 15% in size)
In short: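 VM7Luc4E2 cells (endogenous full-length ER-alpha, 4×ERE-luciferase) were precultured 5 days in phenol red-free medium with 10% charcoal-stripped FBS, given 10.0nM ICI-182,780 (final), then treated with compounds at 15 concentrations for 22hr at 37C; luminescence read with ONE-Glo.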

[9] = target: Thyrotropin receptor (Homo sapiens) (UniProt P16473); assay: qHTS assay to identify small molecule antagonists of the thyroid stimulating hormone receptor (TSHR) signaling pathway (AID 1259385; calls by dose curve; further: nearly all actives have a fitted effect of over 20% in size)
In short: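 TSHR-HEK293 cells (800/well) plated 18 h, then compounds with Ro20-1724 and TSH at 1.5 ng/mL final, 30 min at room temperature. cAMP quantified by HTRF (cAMP-d2/anti-cAMP-cryptate, 1 h); 15 concentrations in triplicate.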

[10] = qHTS assay to identify small molecule agonists of the estrogen receptor alpha (ER-alpha) signaling pathway in the presence of an antagonist - cell viability counter screen (AID 1259386);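 further: series mostly up to about 92 µM; cells exposed to compounds for 22 h at 37 °C before the viability read; nearly all actives have a fitted effect of over 30% in size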
In short: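 VM7Luc4E2 cells (endogenous full-length ER-alpha, 4×ERE-luciferase) were held 5 days in phenol red-free medium with 10% charcoal-stripped FBS, plated, then given 10.0nM ICI-182,780 and compounds at 15 concentrations for 22hr at 37C; viability read by CellTiter-Fluor fluorescence.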

[11] = target: Progesterone receptor (Homo sapiens) (UniProt P06401); assay: qHTS assay to identify small molecule agonists of the progesterone receptor (PR) signaling pathway (AID 1346784; calls by dose curve; further: nearly all actives have a fitted effect of over 30% in size)
In short: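 Fluorescence from LiveBLAzer B/G FRET substrate cleavage (2 hr, RT) reported PR activation in PR-UAS-bla HEK 293T cells treated 16 hr at 37C/5% CO2 with compounds; medium contained 2% charcoal-stripped FBS.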

[12] = qHTS assay to identify small molecule antagonists of the progesterone receptor (PR) signaling pathway - cell viability counter screen (AID 1346798); further: series mostly up to about 92 µM; nearly all actives have a fitted effect of over 50% in size
In short: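 CellTiter-Glo luminescence; PR-UAS-bla HEK293T, 3,000 cells/well; compound + R5020, 16 hr, 37C/5% CO2; 30 min RT before read.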

[13] = qHTS assay to identify small molecule antagonists of the TGF-beta/Smad signaling pathway - cell viability counter screen (AID 1346824); further: nearly all actives have a fitted effect of over 50% in size
In short: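 SBE-bla HEK 293T cells, incubated overnight, then compound plus 0.25 ng/mL TGF-beta1 (stock added) for 5 hr at 37 C. Viability was read in the same wells by CellTiter-Glo luminescence after 30 min at room temperature.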

[14] = qHTS assay to identify small molecule antagonists of the sonic hedgehog signaling (Shh) pathway (AID 1259369; calls by dose curve; further: nearly all actives have a fitted effect of over 45% in size)
In short: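 NIH/3T3-derived 3T3Gli1-Luc cells with stably integrated Gli1-Luc reporter were preincubated 4hr at 37 C, then given compounds in DMSO plus Shh conditioned medium and incubated 24hr. Firefly luciferase luminescence read after 30min reagent at room temperature.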

[15] = qHTS assay to identify small molecule agonists or antagonists of the thyroid stimulating hormone receptor (TSHR) signaling pathway - wild type cell line counter screen (AID 1259384; calls by dose curve)
In short: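 Wild-type Hek293 cells, 800/well, 18 h at 37C, then compound with Ro20-1724 for 30 min RT. cAMP by HTRF (cAMP-d2/anti-cAMP cryptate), 1 h RT, fluorescence read. 15 concentrations, triplicates.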

[16] = qHTS assay to identify small molecule agonists of the TGF-beta/Smad signaling pathway - cell viability counter screen (AID 1346829); further: top concentration of the series differs between compounds; nearly all actives have a fitted effect of over 45% in size
In short: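 CellTiter-Glo luminescence readout; SBE-bla HEK 293T cells, overnight plating, compound 5 hr at 37 C/5% CO2, then bla substrate 2 hr RT, then CellTiter-Glo 30 min RT.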

[17] = qHTS assay to identify small molecule agonists of the estrogen receptor beta (ER-beta) signaling pathway - cell viability counter screen (AID 1259380); further: nearly all actives have a fitted effect of over 30% in size
In short: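 ER-beta-UAS-bla HEK293T cells in medium with 2% charcoal-stripped FBS were preincubated 6 hr at 37C, dosed with compound in DMSO for 16 hr, then after the bla read, CellTiter-Glo was added for 30 min at room temperature; luminescence recorded.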

[18] = target: Progesterone receptor (Homo sapiens) (UniProt P06401); assay: qHTS assay to identify small molecule antagonists of the progesterone receptor (PR) signaling pathway (AID 1346795; active means well fitted inhibition curve with a large enough effect in the signal ratio in the repeat runs, not every such curve was filed as active; the % refers to the signal ratio)
In short: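 Fluorescence intensity measured 2 hr after adding beta-lactamase FRET substrate to PR-UAS-bla HEK293T cells that had been co-treated 16 hr with compound and 1 nM R5020 (final concentration) in 2% charcoal-stripped FBS.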

[19] = qHTS assay to identify small molecule agonists of the progesterone receptor (PR) signaling pathway - cell viability counter screen (AID 1346799; calls by dose curve; further: nearly all actives have a fitted effect of over 45% in size)
In short: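 In parallel with the beta-lactamase readout, cytotoxicity toward PR-UAS-bla HEK293T cells was measured by CellTiter-Glo luminescence following 16 hr compound incubation in 2% charcoal-stripped FBS medium.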

Measured: Potency

Sequence of Thyrotropin receptor (Homo sapiens) (P16473 whole entry, looked up): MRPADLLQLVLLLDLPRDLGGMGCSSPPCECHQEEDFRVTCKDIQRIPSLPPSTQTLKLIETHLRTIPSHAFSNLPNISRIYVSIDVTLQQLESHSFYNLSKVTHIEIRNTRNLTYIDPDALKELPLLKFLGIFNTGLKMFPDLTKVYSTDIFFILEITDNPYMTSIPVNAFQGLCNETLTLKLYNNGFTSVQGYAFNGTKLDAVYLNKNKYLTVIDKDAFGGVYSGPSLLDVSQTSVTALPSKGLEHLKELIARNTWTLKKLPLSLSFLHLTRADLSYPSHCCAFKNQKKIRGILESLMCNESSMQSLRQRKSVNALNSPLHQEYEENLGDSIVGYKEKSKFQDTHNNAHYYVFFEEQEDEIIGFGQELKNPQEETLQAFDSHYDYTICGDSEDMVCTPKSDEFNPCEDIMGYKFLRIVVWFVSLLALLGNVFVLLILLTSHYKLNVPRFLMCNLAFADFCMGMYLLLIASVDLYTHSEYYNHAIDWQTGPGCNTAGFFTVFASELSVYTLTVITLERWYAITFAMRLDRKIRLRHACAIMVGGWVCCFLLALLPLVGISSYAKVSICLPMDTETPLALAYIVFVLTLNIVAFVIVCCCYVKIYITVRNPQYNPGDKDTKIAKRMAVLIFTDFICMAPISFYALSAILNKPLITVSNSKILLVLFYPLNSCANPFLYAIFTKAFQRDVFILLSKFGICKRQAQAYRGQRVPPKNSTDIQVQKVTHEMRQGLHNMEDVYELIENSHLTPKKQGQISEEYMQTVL
Sequence of Estrogen receptor (Homo sapiens) (P03372 whole entry, looked up): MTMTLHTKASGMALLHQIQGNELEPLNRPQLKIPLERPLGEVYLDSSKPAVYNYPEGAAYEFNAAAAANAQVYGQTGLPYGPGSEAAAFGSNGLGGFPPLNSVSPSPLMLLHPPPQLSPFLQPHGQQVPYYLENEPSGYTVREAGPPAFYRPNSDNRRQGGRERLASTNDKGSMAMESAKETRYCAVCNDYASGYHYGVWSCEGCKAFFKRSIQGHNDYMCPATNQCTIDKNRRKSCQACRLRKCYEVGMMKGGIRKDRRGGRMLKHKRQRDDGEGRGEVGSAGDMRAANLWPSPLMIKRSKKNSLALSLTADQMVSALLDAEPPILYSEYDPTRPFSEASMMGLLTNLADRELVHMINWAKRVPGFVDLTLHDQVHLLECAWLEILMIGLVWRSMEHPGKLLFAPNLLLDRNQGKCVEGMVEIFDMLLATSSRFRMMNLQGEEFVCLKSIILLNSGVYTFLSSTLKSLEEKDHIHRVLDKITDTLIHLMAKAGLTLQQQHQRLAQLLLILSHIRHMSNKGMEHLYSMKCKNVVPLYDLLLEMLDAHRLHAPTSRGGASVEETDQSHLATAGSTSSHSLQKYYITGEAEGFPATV
Sequence of Estrogen receptor beta (Homo sapiens) (Q92731 whole entry, looked up): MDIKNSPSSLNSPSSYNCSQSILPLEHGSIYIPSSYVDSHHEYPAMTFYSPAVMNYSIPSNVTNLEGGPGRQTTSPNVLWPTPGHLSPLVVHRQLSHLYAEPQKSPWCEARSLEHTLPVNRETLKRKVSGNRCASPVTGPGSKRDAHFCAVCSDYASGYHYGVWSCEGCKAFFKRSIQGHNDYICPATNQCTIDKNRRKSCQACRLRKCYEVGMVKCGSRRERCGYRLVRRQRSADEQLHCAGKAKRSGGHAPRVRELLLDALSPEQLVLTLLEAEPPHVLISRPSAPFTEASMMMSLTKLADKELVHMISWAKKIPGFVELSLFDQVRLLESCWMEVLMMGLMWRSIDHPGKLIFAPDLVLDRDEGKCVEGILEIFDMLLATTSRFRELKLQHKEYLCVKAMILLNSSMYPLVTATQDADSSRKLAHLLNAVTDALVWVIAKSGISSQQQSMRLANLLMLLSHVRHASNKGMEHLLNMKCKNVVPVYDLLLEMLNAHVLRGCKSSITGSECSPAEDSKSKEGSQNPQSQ
Sequence of Progesterone receptor (Homo sapiens) (P06401 whole entry, looked up): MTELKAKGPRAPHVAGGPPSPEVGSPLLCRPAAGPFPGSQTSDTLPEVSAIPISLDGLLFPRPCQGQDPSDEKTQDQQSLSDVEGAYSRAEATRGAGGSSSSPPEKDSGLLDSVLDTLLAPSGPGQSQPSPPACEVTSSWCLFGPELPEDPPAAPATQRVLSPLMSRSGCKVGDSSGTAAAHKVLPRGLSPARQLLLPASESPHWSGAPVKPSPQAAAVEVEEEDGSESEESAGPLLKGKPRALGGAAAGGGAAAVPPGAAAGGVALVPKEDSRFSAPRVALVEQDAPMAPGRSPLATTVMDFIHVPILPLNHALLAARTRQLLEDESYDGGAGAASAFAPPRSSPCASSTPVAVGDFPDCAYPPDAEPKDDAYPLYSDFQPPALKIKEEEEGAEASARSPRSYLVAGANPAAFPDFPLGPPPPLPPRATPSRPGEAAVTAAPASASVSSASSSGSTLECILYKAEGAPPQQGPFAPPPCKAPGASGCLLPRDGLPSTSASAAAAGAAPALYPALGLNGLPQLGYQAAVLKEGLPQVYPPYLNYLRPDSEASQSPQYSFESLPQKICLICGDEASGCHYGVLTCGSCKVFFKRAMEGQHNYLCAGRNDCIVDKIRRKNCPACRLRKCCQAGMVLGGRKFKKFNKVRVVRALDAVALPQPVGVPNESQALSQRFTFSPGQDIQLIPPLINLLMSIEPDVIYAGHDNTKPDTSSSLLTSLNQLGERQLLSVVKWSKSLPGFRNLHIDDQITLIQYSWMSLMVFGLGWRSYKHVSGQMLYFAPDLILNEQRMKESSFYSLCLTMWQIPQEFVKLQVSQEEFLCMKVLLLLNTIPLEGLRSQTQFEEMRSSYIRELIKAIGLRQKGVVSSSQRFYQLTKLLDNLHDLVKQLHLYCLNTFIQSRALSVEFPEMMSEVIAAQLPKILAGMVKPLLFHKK

O=C(O)CCCCCCCCCC(=O)O
inactive: [1] | [2] | [3] | [4] | [5] | [6] | [7] | [8] | [9] | [10] | [11] | [12] | [13]

CSC(=O)c1cccc2nnsc12
inactive: [1] | [2] | [3] | [14] | [7] | [8] | [15] | [9] | [10] | [12] | [13] | [16]

CC(C)C(=O)Nc1cccc(C2CN3CCSC3=N2)c1 (stereo unspecified)
inactive: [1] | [2] | [3] | [4] | [5] | [6] | [17] | [7] | [8] | [9] | [10] | [11] | [18] | [12] | [19] | [13] | [16]

CCCCCCCCCCCCCCCC/C=C/C1CC(=O)OC1=O (stereo unspecified)
inactive: [1] | [2] | [3] | [4] | [5] | [6] | [17] | [15] | [9] | [10] | [12] | [19] | [13] | [16]

CC(=O)OC/C=C(/C)CCC=C(C)C
inactive: [1] | [2] | [3] | [14] | [17] | [7] | [8] | [15] | [9] | [10] | [11] | [18] | [12] | [19] | [13]

CCCCOCCCC
inactive: [1] | [2] | [3] | [7] | [8] | [15] | [9] | [10] | [11] | [18] | [12] | [19] | [13] | [16]

CCOC(=O)[C@H](CCc1ccccc1)N[C@H]1CS[C@H](c2cccs2)CN(CC(=O)O)C1=O
inactive: [1] | [2] | [3] | [14] | [17] | [7] | [8] | [15] | [9] | [10] | [19] | [13] | [16]

Cc1ccc(OC(=O)CC(C)C)cc1
inactive: [1] | [2] | [3] | [14] | [17] | [8] | [9] | [10] | [11] | [18] | [12] | [19] | [16]

CCCCCC(=O)CC
inactive: [1] | [2] | [3] | [14] | [17] | [7] | [9] | [10] | [13] | [16]
